Bioassay records deposited in PubChem BioAssay by several laboratories.
CD11b adhes inh: inhibitors of CD11b/CD18 adhesion to fibrinogen, primary screen, K562 cells, luminescence; AID 1497, 2009; Integrin beta-2 (Homo sapiens) + Integrin alpha-M (Homo sapiens), P05107+P11215; 93,000 compounds, 0.54% hits; inhibition, % at 10 µM; ATPlite luminescence; Mn2+ added to activate the integrin;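 active = primary inhibition of 50% or more at 10 µM, then 40% or more on retest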
Ec RNAP inh: E. coli RNAP inhibitors, biochemical; DNA-directed RNA polymerase subunit beta (Escherichia coli (strain K12)), P0A8V2; E. coli RNA polymerase, fluorescence transcription assay; inhibition, %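 (tested at 10 µM)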; 62,000 compounds, 0.2% hits; in the data active = inhibition above about 20%;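 also: 0% = enzyme without compound and 100% = no enzyme blank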
CD11b adhes enh: enhancers of CD11b/CD18 adhesion to fibrinogen, primary screen, K562 cells, luminescence; Integrin beta-2 (Homo sapiens) + Integrin alpha-M (Homo sapiens), P05107+P11215; 93,000 compounds, 0.07% hits; activation, % at 10 µM; AID 1499, 2009; ATPlite luminescence;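 active = 10 µM primary screen giving 50% or more activity, confirmed by 40% or more on retest at that dose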
Cav3 T inh: Cav3.2 calcium influx blockers – cell-based, Fluo-4 calcium fluorescence, FDSS, MLSMR library, primary screen | B-score at 10 µM | Voltage-dependent T-type calcium channel subunit alpha-1H (Homo sapiens), O95180 | AID 449739, 2010 | Cav3.2-expressing cells; hits give low values | 100,000 compounds, 4% hits;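 active = single-dose well whose peak fluorescence ratio is a statistical outlier from its plate by either plate-standardised score or position-corrected B-score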
PTK2B oligo ant: antagonists of Pyk2 self-association, primary screen, Q293 cells, FERM NanoBiT luminescence, HTS. z-score (the deposit names both 25 µM and 10 µM). 99,000 compounds, 0.83% hits. hits give low values;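 active = Z-score of -3 or lower, scaled per plate to the spread of control and sample wells; inactive = z-score above -3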;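 also: negative z-score means lost luminescence so less FERM oligomerization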
Target sequence (Q14289 whole entry, looked up): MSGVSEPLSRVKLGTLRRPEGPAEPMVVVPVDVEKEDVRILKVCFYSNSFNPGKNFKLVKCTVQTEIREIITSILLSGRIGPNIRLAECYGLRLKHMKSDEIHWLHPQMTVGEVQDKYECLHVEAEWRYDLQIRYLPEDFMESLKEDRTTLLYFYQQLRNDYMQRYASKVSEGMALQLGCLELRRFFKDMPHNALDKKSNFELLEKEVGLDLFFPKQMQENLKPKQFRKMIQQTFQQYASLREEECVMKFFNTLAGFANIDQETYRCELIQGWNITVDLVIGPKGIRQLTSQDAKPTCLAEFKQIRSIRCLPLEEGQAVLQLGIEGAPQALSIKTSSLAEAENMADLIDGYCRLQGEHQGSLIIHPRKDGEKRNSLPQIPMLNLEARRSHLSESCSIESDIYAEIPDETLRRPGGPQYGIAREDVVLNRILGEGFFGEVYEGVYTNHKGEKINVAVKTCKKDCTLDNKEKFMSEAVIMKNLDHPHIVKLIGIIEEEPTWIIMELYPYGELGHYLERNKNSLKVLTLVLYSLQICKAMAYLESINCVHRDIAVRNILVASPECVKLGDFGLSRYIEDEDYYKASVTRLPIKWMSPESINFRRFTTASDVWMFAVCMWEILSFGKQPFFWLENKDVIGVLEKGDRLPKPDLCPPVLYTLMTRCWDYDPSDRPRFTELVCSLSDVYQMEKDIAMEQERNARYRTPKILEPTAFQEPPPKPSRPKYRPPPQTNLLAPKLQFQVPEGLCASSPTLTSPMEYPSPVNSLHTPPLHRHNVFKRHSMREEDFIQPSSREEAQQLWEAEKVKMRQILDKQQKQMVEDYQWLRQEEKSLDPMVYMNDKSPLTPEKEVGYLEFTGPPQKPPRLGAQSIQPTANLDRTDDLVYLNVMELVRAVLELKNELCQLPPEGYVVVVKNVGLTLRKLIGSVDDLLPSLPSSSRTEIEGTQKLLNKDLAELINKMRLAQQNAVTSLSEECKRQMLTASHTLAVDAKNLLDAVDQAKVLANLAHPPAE
The depositor's hits bear a star; / = no result given. Only some compounds are listed: those with a hit (about 4.2% of all), similar ones and a draw of the others.

SMILES	CD11b adhes inh	Ec RNAP inh	CD11b adhes enh	Cav3 T inh	PTK2B oligo ant
O=C(N/N=C/c1ccco1)c1cc(-c2cccc3ccccc23)n[nH]1	/	/	/	-6.17*	0.26
CC(C)c1noc2ncc(C(=O)c3cc(Cl)cc(Cl)c3O)cc12	95.0*	/	-10.7	-6.53*	-1.52
CCOC(=O)c1cnc(-n2nc(C)cc2C)nc1NCCc1ccccc1	-2.6	7.4	-2.3	-4.14*	-0.98
CCCCN(CCCC)S(=O)(=O)c1ccc(C(=O)Nc2nnc(COC)o2)cc1	-1.9	6.2	-0.5	-0.707	-1.85
CCOC(=O)c1ccc(NC(=O)CSc2nnc(CNc3ccc(C)cc3)n2C)cc1	/	/	/	-0.956	0.4
C=CCc1ccc(OCC(O)CN2CCCCC2)c(OC)c1 (configuration not stated)	-11.3	6.2	-0.2	-2.16	0.06
CC(C)(C)C(=O)NC(=S)Nc1ccccc1C(=O)Nc1ccccc1	6.4	/	1.9	0.0712	0.44
Cc1nn(C)c(Oc2ccccc2)c1CCNS(=O)(=O)c1ccc(Cl)cc1	23.9	/	-0.3	-6.94*	-1.36
CON1C(=O)C(=O)N(OC)C(C)(C)C1C (configuration not stated)	/	/	/	-2.74	-0.7
C#C[C@]1(O)CC[C@H]2[C@@H]3CCc4cc(O)ccc4[C@H]3CC[C@@]21C	/	/	/	-1.51	/
C#CCSc1nnc(-c2sc(-c3ccccc3)nc2C)n1C	/	/	/	1.1	-0.48
C/C(=N\NC(=O)c1ccc(Br)cc1)C1C(=O)c2ccccc2C1=O	96.8*	/	-7.0	-4.16*	-2.7
CN(CC(CC(=O)Nc1nncs1)c1ccccc1)S(=O)(=O)c1ccccc1 (configuration not stated)	-10.1	5.7	-0.6	-2.44	/
CCOc1cc(S(=O)(=O)N2CCCCCC2)ccc1F	-27.4	/	0.5	-1.66	-1.34
COc1ccc(C(c2nnnn2Cc2ccccc2)N2CCN(c3nc4ccccc4s3)CC2)cc1OC (configuration not stated)	/	/	/	-3.3	-3.82*
Cc1ccc(-c2cc(C(=O)NCc3ccccn3)c3ccccc3n2)cc1C	9.3	/	6.3	-2.62	-0.91
CC(=O)Nc1ccc(NC(=O)CN(c2cccc(C)c2)S(C)(=O)=O)cc1	-2.4	/	-1.3	0.314	0.95
COC(=O)c1ccc(NC(=O)c2sc3nc(-c4ccccc4)cn3c2C)cc1	38.8	7.9	-4.5	/	-3.75*
O=C(O)c1cccc(S(=O)(=O)Nc2ccccc2Cl)c1	-10.7	0.7	-0.3	/	-0.08
CC(C)(Oc1ccc(Cl)cc1)C(=O)N/N=C/c1cn[nH]c1-c1ccccc1	-2.1	/	-1.2	-2.68	0.28
CCCCCn1c(CN(C)Cc2ccccc2)nc2c1c(=O)n(C)c(=O)n2C	7.9	7.9	-4.6	-2.87	0.26
CCc1nc(C)cn1S(=O)(=O)c1ccc(Cl)c(Cl)c1Cl	44.5	6.5	-4.6	-3.57*	0.8
COc1ccc(S(=O)(=O)n2nc(OCc3cccs3)cc2N)cc1	/	/	/	-1.19	/
Cc1ccccc1NC(=O)CSc1nc(N)c(C#N)c(-c2cccs2)c1C#N	-10.0	9.4	25.1	0.506	-3.66*
O=C(/C=C/c1ccco1)c1ccc(NC(=O)C23CC4CC(CC(C4)C2)C3)cc1	-3.7	/	85.7	/	/
SMILES	CD11b adhes inh	Ec RNAP inh	CD11b adhes enh	Cav3 T inh	PTK2B oligo ant
Clc1cccc(Cl)c1C1=NOC(c2nnc(-c3ccccc3)o2)C1 (configuration not stated)	/	/	/	-1.5	/
COCCCNS(=O)(=O)c1ccc2c(c1)OCCO2	-9.1	7.8	-2.4	/	0.28
O=C1C2CCCN2C(=O)N1CCCCN1CCN(c2cccc(Cl)c2)CC1 (configuration not stated)	/	/	/	/	2.22
COc1ccc(C(c2nnnn2CC2CCCO2)N2CCC(C(N)=O)CC2)cc1 (configuration not stated)	/	/	/	-1.69	-0.44
Cc1cc(NC(=O)CSc2nc(CCC3CCCC3)nc3ccccc23)no1	-32.5	3.3	-3.2	-8.74*	-0.48
O=C(NCc1ccco1)C(c1ccc(F)cc1)N(CC1CCCO1)C(=O)Cn1nnc2ccccc21 (configuration not stated)	-22.3	8.6	-0.8	-4.91*	1.11
Cc1nc(CSc2ccc(Cl)cc2)cc(NCc2ccccc2)n1	-8.7	/	-2.7	-8.31*	-0.84
CCN(CC)S(=O)(=O)c1cccc(S(=O)(=O)c2cccc(S(=O)(=O)N(CC)CC)c2)c1	19.9	8.3	1.2	-5.28*	0.75
COC(=O)C1NC(=O)N2C(C(=O)OC)C(C)(C)S[C@H]12 (some centres not stated)	/	/	/	1.89	/
Cc1cc2cc(CN(Cc3ccco3)C(=O)C3CCCCC3)c(=O)[nH]c2cc1C	-12.3	9.1	-1.9	-9.29*	0.16
CCCN(CCC)S(=O)(=O)c1ccc(C(=O)Nc2nc(-c3ccccc3)c(C(=O)OCC)s2)cc1	95.4	/	-7.4	/	/
Cc1ccc(N2C(=O)[C@@H]3C(C(=O)CCN4C(=O)c5ccccc5C4=O)=NN[C@@H]3C2=O)cc1	20.8	/	1.8	/	/
CC1CCN(c2nc3ccc(C(=O)N4CCN(Cc5ccc6c(c5)OCO6)CC4)cc3s2)CC1	55.8*	/	-4.2	/	/
O=C(c1ccc(COc2ccc(Cl)cc2)o1)N1CCN(Cc2ccc3c(c2)OCO3)CC1	70.4	2.9	-2.5	-3.29	-0.43
Cc1cc(Br)ccc1SCC(=O)OCC(=O)Nc1ncc(C(F)(F)F)cc1Cl	/	/	/	/	1.39
Cc1ccc(NC(=O)CCSc2nnnn2-c2ccc3c(c2)OCO3)cc1C	11.6	10.6	4.0	-5.07*	1.47
CCc1ccc(-c2nc(CN3CCCC(C(=O)NCCc4ccc(OC)c(OC)c4)C3)c(C)o2)cc1 (configuration not stated)	/	8.3	/	-5.8*	-0.97
Cc1cccc(N2CCN(C(=O)c3ccc4nc(-c5ccco5)c(-c5ccco5)nc4c3)CC2C)c1 (configuration not stated)	/	/	/	-6.55*	-1.36
O=C(NCc1ccco1)C1CCN(c2nc3ccccc3n2Cc2ccc(F)cc2)CC1	1.4	-0.9	5.8	-8.27*	/
CC(Sc1nnnn1-c1ccccc1)C(=O)Nc1ccc(Cl)cn1 (configuration not stated)	-25.6	1.6	2.5	-5.14*	-2.4
COc1ccc(OC)c(Nc2cc(-c3ccccc3)nc(N)n2)c1	39.0	3.0	-1.3	-4.47*	/
COc1cc2c(cc1NC(=O)CN(C)Cc1nc3ccccc3c(=O)[nH]1)oc1ccccc12	-3.1	4.3	-2.3	-0.145	-3.36*
